Records with an inconclusive call do not appear. Values without a mark were called inactive. The call rests on the fitted dose curve; in most records, active means well fitted inhibition curve with a large enough effect; inconclusive means small, poorly fitted or top-dose-only effect; inactive means flat fitted curve, though single readings scatter.
Molecular target: Calcium and integrin-binding protein 1 (Homo sapiens) (UniProt Q99828)
Assay: Primary qHTS for Identification of Calcium Integrin Binding Protein 1 (CIB1) Competitor (AID 1508620);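 further: GST tagged CIB1 binding a fluorescein labelled alphaIIb integrin peptide tracer; top concentration of the series differs between compounds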
Conditions: CIB1-GST / FITC-alphaIIb peptide fluorescence polarization; series mostly up to 114 µM; activity change, negative = inhibition: at the top concentration
Outline: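 Fluorescence polarization competition: CIB1-GST (1 uM final) preincubated with compound 15 min at room temperature, then FITC-labeled alphaIIb peptide (100 nM final) added for another 15 min. Polarization read at Ex 480/Em 540.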
On the % scale 0 is the no-effect control and ±100 the full control effect.

Chain of Calcium and integrin-binding protein 1 (Homo sapiens) (Q99828 whole entry, looked up): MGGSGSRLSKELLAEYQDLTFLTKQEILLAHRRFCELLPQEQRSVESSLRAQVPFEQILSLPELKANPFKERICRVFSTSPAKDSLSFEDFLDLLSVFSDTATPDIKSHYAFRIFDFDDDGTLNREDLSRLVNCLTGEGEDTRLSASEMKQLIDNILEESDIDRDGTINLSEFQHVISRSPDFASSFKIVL

Structure (SMILES)	activity change, negative = inhibition [%]
O=C(OCC#CCSc1nnc(-c2cccc(F)c2)o1)c1ccc(F)cc1	2.26
Cc1cc(C)nc(NC(=S)N2CCN(c3ccc4nncn4c3)CC2)c1	-7.09
N#Cc1ccccc1-c1csc(N2CCC(C(N)=O)CC2)n1	-5.27
COc1cccc(C2c3c(ncn(-c4ccc(-c5ccccc5)cc4)c3=N)Oc3ccc4ccccc4c32)c1 (stereo not given)	10.8
Cn1c2ccsc2c2cnn(Cc3ccccc3F)c(=O)c21	7.04
O=C1CCc2cc(S(=O)(=O)Nc3ccccc3Cl)ccc2N1	-6.14
Cc1cc(N[S+](=O)([O-])c2ccc(NC(=O)Cc3nc4ccc(Cl)cc4[nH]3)cc2)no1	-19.8
O=C1CCCC2=C1C(c1[nH]ncc1Cl)NC(=NCCc1ccccc1)N2 (stereo not given)	2.97
COc1cccc(C2c3c(ncn(-c4ccc(C#N)cc4)c3=N)Oc3ccc4ccccc4c32)c1 (stereo not given)	10.1
Cc1c(P(=S)(c2ccccc2)c2ccccc2)[n+]2ccccc2n1CCCCc1ccccc1	3.71
Cc1ccc(NS(=O)(=O)c2cc3c(cc2NCC(C)(C)O)NC(=O)CC3)cc1C	-6.84
COc1ccc(C2N(Cc3ccccc3)C(=O)c3ccccc3N2C)cc1COc1ccc(NC(C)=O)cc1 (stereo not given)	0.344
Cc1cc(NC(=O)Nc2nnc(C3CCCCC3)s2)ccc1Br	0.722
CN(CC(F)(F)F)c1nc(NCc2ccc(-c3cccnc3)cc2)c2ccccc2n1	2.89
c1csc(CCNc2ncnc3ccc(-c4ccc5c(c4)OCO5)cc23)c1	27.3
O=C(OCC#CCSc1nnc(-c2ccco2)o1)c1ccc(F)cc1	0.273
O=C(OCC#CCSc1nnc(-c2ccc3ccccc3c2)o1)c1ccc(F)cc1	0.169
FC(F)(F)c1cccc(N2CCN(C(=S)Nc3ncnc4ccccc34)CC2)c1	12.6
Cc1ccc(C(=O)Nc2ccc(N3CCOCC3)cc2)cc1	-2.12
Cc1cc2c(s1)c1cnn(Cc3ccc(C(F)(F)F)cc3)c(=O)c1n2C	1.04

Structure (SMILES)	activity change, negative = inhibition [%]
Cc1cc2c(s1)c1cnn(Cc3c(F)c(F)cc(F)c3F)c(=O)c1n2C	2.85
O=C(CN1C(=O)N/C(=C\c2cccn2-c2cccc(C(=O)O)c2)C1=O)Nc1ccccc1F	-5.75
Fc1cc(Nc2nc(-c3ccncc3)nc3ccccc23)ccc1-c1ccnc(C(F)(F)F)c1	8.08
Cc1noc(C)c1-c1ccc2ncnc(NCC3CCCCN3C)c2c1 (stereo not given)	-0.508
Cc1nc(CCN(C)c2ncnc3ccc(-c4ccc5c(c4)OCO5)cc23)cs1	-1.78
FC(F)(F)c1cccc(Nc2ccc(CNc3nc(-c4ccccc4C(F)(F)F)nc4ccccc34)cc2)c1	4.13
COc1cccc(-c2ccc(CNc3ccc(N4CCN(C(=O)OC(C)(C)C)CC4)cc3)o2)c1	2.18
O=[S+]([O-])(Nc1ccccc1)c1ccc(NCc2cccc(Cl)c2F)cc1	8.19
NC(=O)C1CCN(c2nc(-c3ccc(Oc4ccccc4)cc3)cs2)CC1	-0.992
Nc1nc(NCc2ccc(-c3ccnc(C(F)(F)F)c3)cc2)c2ccccc2n1	26.1
Cc1cccc(-n2cnc3cc(C(=O)N4CCC(c5ccccc5)CC4)ccc32)c1	-9.9
Cc1ccc(OCCn2c(CCNC(=O)CCc3ccc(N)cc3)nc3ccccc32)cc1	2.44
Cc1ccc(C)c(SC2=NS(=O)(=O)c3ccccc32)c1	-1.12
CC(=O)c1ccc(N2CCN(S(=O)(=O)c3ccc4c(c3)CCC(=O)N4)CC2)cc1	15
NC(=O)C1CCN(c2nc(-c3cccc(C(F)(F)F)c3)cs2)CC1	3.18
Cc1ccnc(NC(=S)N2CCN(c3ccc(C(F)(F)F)cc3[N+](=O)[O-])CC2)c1	-9.39
Cc1ccc(OCCn2c(CCNC(=O)Cc3cccc4ccccc34)nc3ccccc32)cc1	21.4
O=C(CNC(=O)c1ccc(Cl)c(C(F)(F)F)c1)OC(C(=O)Nc1cc(C(F)(F)F)ccc1Cl)c1ccccc1 (stereo not given)	-4.97
COc1ccc(C2Nc3ccccc3C(=O)N2Cc2ccccc2)cc1COc1ccc(C)cc1 (stereo not given)	1.29
C=C(C)c1cc2c(s1)c1cnn(Cc3ccccc3F)c(=O)c1n2C	-0.797

From PubChem BioAssay (NCATS)
